{"source": "PubChem BioAssay (NCATS)", "note": "Results filed as inconclusive are left out. Where a call stands in place of a potency, no number is given. Active and inactive are the calls of the source. Calls come from the whole dose curve; as a rule, active = well fitted cell-killing curve with a large enough effect; inconclusive = small, poorly fitted or top-dose-only effect, or effect the other way; inactive = no such curve, though single readings can be large or run the other way. Potency is the fitted concentration of half-maximal effect.", "data": [{"experiment": "Viability qHTS for spleen associated tyrosine kinase inhibitor (SYKi) naive MV4-11 cells (AID 1963823); note: nearly all actives have a fitted effect of over 40% in size", "conditions": "MV4-11 AML viability, CellTiter-Glo luminescence, 72 h; series mostly up to 45 µM", "how_it_was_run": "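Compounds were dispensed acoustically onto plates, MV4-11 cells (SYKi-naive) added at 500 per well, and plates incubated 72 hr at 37 C. CellTiter-Glo was added and luminescence measured after 10 min.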", "values": [{"smiles": "CC1C(O)C(O)C2C(C(=O)OCCc3ccc(O)cc3)=COC(O[C@@H]3O[C@H](CO)[C@@H](O)[C@H](O)[C@H]3O)C12", "note": "(stereo partly drawn)", "Potency": "inactive"}, {"smiles": "O=C(O)c1cc(-c2c(-c3ccccc3)nn3ccccc23)n[nH]c1=O", "Potency": "inactive"}, {"smiles": "CC(=O)OCCC(C)CCC1C(C)(O)CCC2C(C)(C)CCCC21C", "note": "(stereo not drawn)", "Potency": "inactive"}, {"smiles": "C=C1[C@@H]2CC[C@@]3(C)[C@H](c4ccoc4)OC(=O)C[C@]13O[C@H]1CC(=O)C(C)(C)[C@H](C(O)C(=O)OC)[C@]12C", "note": "(stereo partly drawn)", "Potency": "inactive"}, {"smiles": "Cc1ccc(NC(=O)N2CCN(c3nc(N)nc4sc(-c5cccnc5)nc34)CC2)cc1", "Potency": "0.013 µM (active)"}, {"smiles": "CC(C)[C@@](O)(c1ccc2cc(OC(F)F)c(OC(F)F)cc2c1)c1cn[nH]n1", "Potency": "18.4 µM (active)"}, {"smiles": "C[n+]1ccc(-c2c3nc(c(-c4cc[n+](C)cc4)c4ccc([nH]4)c(-c4cc[n+](C)cc4)c4nc(c(-c5cc[n+](C)cc5)c5ccc2[nH]5)C=C4)C=C3)cc1", "Potency": "inactive"}, {"smiles": "O=C(O)c1c[nH]c2c(ccc3ccccc32)c1=O", "Potency": "23.1 µM (active)"}]}]}
